Measured values taken from PubChem BioAssay AID743100 (Vanderbilt Specialized Chemistry Center, 2013).
Values without a mark were called inactive. The source made the active and inactive calls.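 Rule for the calls: active = calcium response above 60% of the acetylcholine maximum at human M5, as a positive modulator; inactive = the rest.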

Molecular target: Muscarinic acetylcholine receptor M5 (Homo sapiens) (UniProt P08912)
Assay: M5 muscarinic receptor positive allosteric modulators, cell-based, single concentration, CHO-K1 hM5, calcium flux (AID 743100)
Conditions: CHO-K1 hM5, Fluo-4 calcium flux, ACh EC20, active compounds read high; at 10 µM unless noted

Muscarinic acetylcholine receptor M5 (Homo sapiens), sequence (P08912 whole entry, looked up): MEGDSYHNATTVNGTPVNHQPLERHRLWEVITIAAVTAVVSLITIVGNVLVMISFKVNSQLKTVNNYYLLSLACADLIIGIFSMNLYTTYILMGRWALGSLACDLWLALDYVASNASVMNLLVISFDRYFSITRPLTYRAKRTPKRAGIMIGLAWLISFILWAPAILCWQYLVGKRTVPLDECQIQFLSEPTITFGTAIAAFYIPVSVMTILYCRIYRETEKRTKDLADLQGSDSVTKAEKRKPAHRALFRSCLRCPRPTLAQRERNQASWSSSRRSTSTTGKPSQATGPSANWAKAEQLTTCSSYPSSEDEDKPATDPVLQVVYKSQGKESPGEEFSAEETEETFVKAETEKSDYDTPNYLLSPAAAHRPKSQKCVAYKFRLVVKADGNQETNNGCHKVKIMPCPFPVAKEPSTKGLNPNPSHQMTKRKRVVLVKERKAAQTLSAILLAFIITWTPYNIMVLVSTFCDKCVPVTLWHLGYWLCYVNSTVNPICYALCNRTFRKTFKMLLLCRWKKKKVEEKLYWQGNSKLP

SMILES | % ACh max response
CCN(Cc1ccccc1)C(=O)C1CCN(S(=O)(=O)c2cccnc2)CC1 | 34.5%
CCN(Cc1cccc(OC)c1)C(=O)C1CCN(S(=O)(=O)c2ccc3cn[nH]c3c2)CC1 | 74.2% (active)
CCN(Cc1ccccc1)C(=O)C1CCNCC1 | 14.9% [at 30 µM]
CCN([C@H](C)c1ccccc1)S(=O)(=O)C1CCN(C(=O)c2ccc3[nH]ncc3c2)CC1 | 26.9%
CCN(Cc1cccc(F)c1F)C(=O)C1CCN(S(=O)(=O)c2ccc3cn[nH]c3c2)CC1 | 63.7% (active)
CCN(Cc1ccccc1)C(=O)C1CCN(S(=O)(=O)c2ccc3nn(C)cc3c2)CC1 | 51.4%
CCN(Cc1ccccc1)C(=O)C1CCN(S(=O)(=O)c2ccc(C(F)(F)F)nc2)CC1 | 56.9% [at 30 µM]
CCN(Cc1ccccc1)C(=O)C1CCN(S(=O)(=O)c2ccc3nsnc3c2)CC1 | 77.9% [at 30 µM] (active)
CCN(Cc1ccc(-c2ccccc2)cc1)C(=O)C1CCN(S(=O)(=O)c2ccc3cn[nH]c3c2)CC1 | 24.8%
CCN(C(=O)C1CCN(S(=O)(=O)N(C)C)CC1)[C@H](C)c1ccccc1 | 29.1%
CCN(Cc1ccc(C(F)(F)F)cc1)C(=O)C1CCN(S(=O)(=O)c2ccc3cn[nH]c3c2)CC1 | 24.2%
CCN(Cc1ccccc1)C(=O)C1CCN(S(=O)(=O)c2cccc(Cl)c2)CC1 | 65.3% [at 30 µM] (active)
CCN(Cc1ccccc1)C(=O)C1CCN(S(=O)(=O)c2ccccn2)CC1 | 36.4%
CCN(Cc1ccccc1)C(=O)C1CCN(S(=O)(=O)c2ccc3[nH]ncc3c2)CC1 | 84.3% [at 30 µM] (active)
CCN(Cc1ccc(C#N)cc1)C(=O)C1CCN(S(=O)(=O)c2ccc3cn[nH]c3c2)CC1 | 8.37%
CCN(Cc1ccccc1)C(=O)C1CCN(S(=O)(=O)c2ccccc2F)CC1 | 38.4% [at 30 µM]

SMILES | % ACh max response
CCN(CC1CCN(S(=O)(=O)c2ccc3occc3c2)CC1)C(=O)c1ccccc1 | 10.9%
CCN(Cc1ccccc1)C(=O)C1CCN(S(=O)(=O)c2ccc(OC(F)F)cc2)CC1 | 66.1% [at 30 µM] (active)
CCc1ccc(S(=O)(=O)N2CCC(C(=O)N(CC)Cc3ccccc3)CC2)cc1 | 64.3% [at 30 µM] (active)
COc1ccc(S(=O)(=O)N2CCC(C(=O)N(C)Cc3ccccc3)CC2)cc1 | 64.5% [at 30 µM] (active)
CCN(Cc1ccccc1)C(=O)C1CCN(S(=O)(=O)c2ccc(OC(F)(F)F)cc2)CC1 | 71.7% [at 30 µM] (active)
CCNC(=O)C1(Cc2ccccc2)CCN(S(=O)(=O)c2ccc3occc3c2)CC1 | 22.2%
CCN(Cc1ccccc1)C(=O)C1CCN(S(=O)(=O)c2cccc(F)c2)CC1 | 63.2% [at 30 µM] (active)
CCCc1ccc(S(=O)(=O)N2CCC(C(=O)N(CC)Cc3ccccc3)CC2)cc1 | 62.9% [at 30 µM] (active)
CCN(Cc1ccccc1)C(=O)C1CCN(S(=O)(=O)CC(C)C)CC1 | 21.3% [at 30 µM]
CCN(Cc1ccccc1C(F)(F)F)C(=O)C1CCN(S(=O)(=O)c2ccc3cn[nH]c3c2)CC1 | 84.2% (active)
CC1c2ccccc2CCN1C(=O)C1CCN(S(=O)(=O)c2ccc3occc3c2)CC1 (configuration not stated) | 28.5%
CCN(Cc1ccccc1)C(=O)C1CCN(S(=O)(=O)c2ccc(OC)nc2)CC1 | 62.5% [at 30 µM] (active)
CCN(C(=O)C1CCN(S(=O)(=O)c2ccc(OC)cc2)CC1)[C@H](C)c1ccccc1 | 91.8% [at 30 µM] (active)
CCN(Cc1ccccc1OC)C(=O)C1CCN(S(=O)(=O)c2ccc3cn[nH]c3c2)CC1 | 84.5% (active)
CCN(Cc1ccccc1)C(=O)C1CCN(S(=O)(=O)c2ccc(Br)cc2)CC1 | 62.1% [at 30 µM] (active)
CC(=O)N(Cc1ccccc1)CC1CCN(S(=O)(=O)c2ccc3occc3c2)CC1 | 8.25%
